# GRIN3A LBD mod: NR3A (human) ligand-binding domain modulation; 340,000 compounds, 2.5% hits; NR3A LBD differential scanning fluorimetry, Tm shift; 0% = protein alone, 100% = glycine-bound protein; Tm shift relative to glycine control, % at 25 µM;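 active means melting temperature shift of at least 10% of the positive control shift, at one fixed dose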
# AHR activator: activates the human aryl hydrocarbon receptor. P35869. activation, % at 5 µM. AHR-responsive luciferase reporter cells, luminescence. 320,000 compounds, 2.5% hits. AID 2796; in the data active means activation above about 47%
# ADAM17 inh: inhibits human ADAM17; 370,000 compounds, 0.83% hits; P78536; inhibition, % at 6.95 µM; recombinant ADAM17, EDANS/DABCYL FRET peptide cleavage;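 active means inhibition above the mean of compounds lying between control limits plus 3 SD, set per campaign, cut at about 8.5% in these data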
# proKLK7 act: proKLK7 (human) activation, primary screen; 370,000 compounds, 0.9% hits; P49862; activation, % at 7 µM; purified proKLK7, EDANS-DABCYL substrate fluorescence; 100% is mature enzyme control, 0% vehicle;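 active means activation above the mean of all tested compounds plus 3 SD, computed per campaign excluding outliers beyond control limits, cut at about 13% in these data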
# Target sequence (P49862 whole entry, looked up): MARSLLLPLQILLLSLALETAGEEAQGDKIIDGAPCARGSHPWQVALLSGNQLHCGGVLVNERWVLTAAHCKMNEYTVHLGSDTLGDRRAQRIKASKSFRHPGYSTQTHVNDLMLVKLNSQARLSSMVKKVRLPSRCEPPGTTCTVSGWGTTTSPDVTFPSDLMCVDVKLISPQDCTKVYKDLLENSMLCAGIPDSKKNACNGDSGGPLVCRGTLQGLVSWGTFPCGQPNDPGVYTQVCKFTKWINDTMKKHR
# ADAM10 inh: inhibitors of human ADAM10; O14672; inhibition, % at 7 µM; 370,000 compounds, 0.62% hits; recombinant ADAM10, EDANS/DABCYL FRET peptide cleavage, 3 h;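 active means inhibition above a per-campaign cutoff equal to the mean of compounds falling between control-based bounds plus 3 SD, cut at about 20% in these data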
# rCAG binder: r(CAG) repeat RNA binding; TO-PRO-1 dye displacement fluorescence; 370,000 compounds, 1.3% hits; inhibition, % at 3 µM;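 active means inhibition above the plate cutoff, the mean of all test compounds on that plate plus 3 SD, cut at about 35% in these data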;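 further: higher means more dye released from RNA so lower well fluorescence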
# proKLK7 act conf: confirmation of human kallikrein-7 zymogen activators; shares compounds with proKLK7 act; purified proKLK7, EDANS-DABCYL substrate fluorescence; scaled: vehicle 0, mature enzyme 100; activation, % at 7 µM; 3,200 compounds, 68% hits; AID 686949;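 active means activation, as change over the incubation, above the mean of all tested compounds plus 3 SD, cut at about 13% in these data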
# EDANS interfere: optically interferes with EDANS-DABCYL signal, flagging KLK7 hits; shares compounds with proKLK7 act; EDANS-DABCYL substrate fluorescence interference, no enzyme, 4 h; solvent 0%, active enzyme control 100%; activation, % at 7 µM; 3,200 compounds, 80% hits;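 active means activation above the all-compound mean plus 3 SD, ignoring values outside control-based bounds, cut at about 4.8% in these data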;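 further: value is the 4 h activation minus the activation read at time zero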
# K7 EDANS ctr: optically interferes with EDANS-DABCYL fluorescence, kallikrein-7 activator counter-screen; 250 compounds, 20% hits; shares compounds with proKLK7 act; AID 720493; EDANS-DABCYL peptide fluorescence interference, no enzyme; EC50, µM;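 active means compounds that raise the fluorescence signal in this interference counterscreen, with EC50 at or below 10 µM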;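 further: intact quenched peptide substrate alone read at 355 nm excitation and 520 nm emission; signal is fluorescence gain from T0 to T4 after four hours at room temperature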
# A number is an active result; 0 = inactive; - = not tested or not shown. An excerpt weighted towards active compounds, which were near 7% of everything screened.
SMILES,GRIN3A LBD mod,AHR activator,ADAM17 inh,proKLK7 act,ADAM10 inh,rCAG binder,proKLK7 act conf,EDANS interfere,others
Cn1c(C(=O)NC2CCCCC2)cc2c(=O)n3ccccc3nc21,0,0,0,83,0,0,81,75,
CCOC(=O)c1c(NC(=O)COC(=O)Cn2cnc3ccccc32)sc2c1CCC(C)C2 (centres undefined),0,0,0,0,0,0,-,-,
COc1cc2c3nnc(-c4ccc(F)cc4)c-3cn(Cc3ccc(F)cc3)c2cc1OC,0,0,0,13,0,0,0,0,
CCn1c(=O)c2cc(C(=O)NCCCOC)sc2c2ccccc21,0,0,0,15,0,0,0,0,
COc1ccc(C(=O)OCC(=O)Nc2nc3c(F)c(F)c(F)cc3s2)cc1OC,0,0,0,0,0,0,-,-,
O=C(OC12CCCN(C1)/C(=C/c1ccccc1)C2)c1ccccc1 (centres undefined),-,-,0,0,0,0,-,-,
O=C(OCCN1CCN(C2CN(Cc3cn(Cc4ccccc4F)nn3)S(=O)(=O)C2)CC1)c1cc2ccccc2o1 (centres undefined),-,-,0,0,0,0,-,-,
CNC(=O)c1ccc(-c2ccc(OC)cc2)s1,0,0,0,50,0,0,56,66,
COC(=O)[C@]12C[C@H](CC(=O)NCc3cccc4ccccc34)C(=O)N(Cc3ccccc3)C1=C[C@H](C(C)C)O[C@@H]2C1CC1,-,-,0,0,0,0,-,-,
O=S(=O)(Nc1ccc(-c2nc3cccnc3s2)cc1)c1ccccc1F,0,56,0,99,0,0,66,73,
O=C(Nc1nc2ncccn2c1-c1ccc(F)c(F)c1)C1CC1,-,-,0,17.7,0,0,20.2,23.9,
COc1ccc(CC(=O)Nc2ccc(-c3noc(COc4ccccc4C)n3)cc2)cc1,0,0,0,0,0,0,-,-,
O=C(/C=C/Nc1cccc([N+](=O)[O-])c1)c1cccs1,0,0,0,0,0,0,-,-,
CN1CCN(c2ccc(S(=O)(=O)N3CCOCC3)cc2NC(=O)CSCc2ccccc2)CC1,0,0,0,0,0,0,-,-,
O=c1nc2n(CCO)c3ccccc3cc-2c(=O)[nH]1,0,-,0,18,0,0,48,54,
c1ccc(-c2nc(N3CCCCC3)nc3ccccc23)cc1,0,0,0,22,0,0,0,0,
COC(=O)C1=CN(Cc2ccc(OC)c(OC)c2)C=C(C(=O)OC)C1c1cccc(O)c1,0,0,0,16.6,0,0,0,0,
CCOCCC(=O)Nc1ccc2c(c1)c(=O)n(C)n2CC=C(C)C,-,-,0,26,0,0,15,17,
CCOC(=O)C1=CN(C)C=C(C(=O)OCC)C1c1ccsc1,0,0,0,28.8,0,0,0,0,
CCOc1ccc2nc(NCCNC(=O)CC)c(C#N)cc2c1,0,0,0,29,0,0,40,44,
COC(=O)C1=CN(CC2CCCO2)C=C(C(=O)OC)C1c1ccsc1 (centres undefined),0,0,0,27.4,0,0,33.7,18.3,K7 EDANS ctr=0
COc1ccc(S(=O)(=O)NCc2cc(=O)n(C)c(=O)n2C)cc1F,0,0,0,0,0,0,-,-,
CCOC(=O)CC1C(=O)NCCN1C(=O)c1cc2c(=O)n3cccc(C)c3nc2s1 (centres undefined),0,0,0,43,0,0,25,32,
COc1ccc(OC)c(/C=N/NC(=O)CC(=O)NC2CCCCC2)c1,0,0,0,29,0,0,0,23,
COc1ccc(CC2(CO)COc3ccccc3C2=O)cc1 (centres undefined),0,0,0,0,0,0,-,-,
SMILES,GRIN3A LBD mod,AHR activator,ADAM17 inh,proKLK7 act,ADAM10 inh,rCAG binder,proKLK7 act conf,EDANS interfere,others
CN(Cc1ccccc1)C(=O)c1[nH]cnc1C(=O)Nc1cccc(Cl)c1,0,0,0,0,0,0,-,-,
c1nc(NCC2CCOC2)c2cc(-c3ccc4c(c3)OCO4)ccc2n1 (centres undefined),-,-,0,-,0,-,-,-,
O=C(c1ccccc1Oc1ccc([N+](=O)[O-])cc1)N1CCOCC1,0,0,0,0,0,0,-,-,
Cc1ccc(CN2CCCCC(NC(=O)c3ccc(COc4ccccc4)cc3)C2=O)cc1 (centres undefined),-,-,0,0,0,0,-,-,
COC(=O)C1=CN(CC2CCCO2)C=C(C(=O)OC)C1c1cccc(O)c1 (centres undefined),0,0,0,62.8,0,0,65.5,61.1,
c1ccc(-c2ccc(-c3ccccn3)s2)nc1,0,0,0,15,0,0,0,0,
CC(=O)C1=C(C)N(Cc2ccc(Br)cc2)C(=S)NC1c1ccc(F)cc1 (centres undefined),-,-,0,0,0,0,-,-,
COC(=O)[C@]1(Cc2ccccc2)N[C@H](CN(C)S(=O)(=O)c2ccc(C(C)(C)C)cc2)[C@@H]2C(=O)N(Cc3ccccc3)C(=O)[C@@H]21,0,0,0,0,0,0,-,-,
CCN(CC)c1ccc(/C=N/N2C(=O)c3ccccc3C2=O)cc1,0,0,0,0,0,0,-,-,
COC(=O)C1=CN(C(C)C)C=C(C(=O)OC)C1c1cccc(OC)c1,0,0,0,38.6,0,0,0,0,
c1ccc(-c2nc(N3CCNCC3)nc3ccccc23)cc1,0,0,0,69,0,0,18,19,
CNc1cncc(-c2ccc(CN3CCOCC3)cc2)n1,-,-,0,82,0,0,67,78,
CNc1cncc(-c2ccc(CN(C)C)cc2)n1,-,-,0,116,0,0,72,82,
COc1cccc(Oc2c(C)oc3c(CN4CCCCC4)c(O)ccc3c2=O)c1,0,0,0,61.5,0,0,61.3,71.4,
OCc1ccccc1-c1cnc2cccnn12,-,-,0,82,0,0,66,79,
CCCC(=O)OC[C@H]1CN([C@H](C)c2ccccc2)S(=O)(=O)c2c(F)cccc2O1,-,-,0,0,0,0,-,-,
Cc1ccc(F)cc1C(=O)N(Cc1ccccn1)CC1CCCO1 (centres undefined),-,-,0,0,0,0,-,-,
Cc1ccc(S(=O)(=O)ON2C(=O)c3cccc4cccc(c34)C2=O)cc1,0,0,0,19.0,0,0,0,38.6,
O=C(O)C1CC=CCC1C(=O)N1CCN(c2nc(-c3ccccc3)c3ccccc3n2)CC1 (centres undefined),0,0,0,80,0,0,0,0,
CC1CN(Cc2c(O)ccc3c(=O)c(-c4ccccc4Cl)coc23)CC(C)O1 (centres undefined),0,0,0,90,0,0,26,30,
Cc1ccc(N=Cc2c(O)c3ccccc3n(C)c2=O)cc1,0,-,0,29,0,0,0,0,
CCCC[C@H](CCCc1ccc(F)cc1)CCC(=O)N(c1ccccc1)c1ccccc1,-,-,0,0,0,0,-,-,
O=C1NC(c2ccc(O)cc2)Nc2ccccc21 (centres undefined),0,0,0,29,0,0,25,27,
C=CCNC(=O)Nc1ccc2oc(C)nc2c1,0,0,0,0,0,0,-,-,
COc1ccc(-c2ccc3c(n2)CCCN3Cc2ccccc2C(F)(F)F)cc1,-,-,0,18,0,0,15,13,K7 EDANS ctr=0
